35 compounds from PubChem BioAssay (NCATS) can be followed below.

Each structure is given as a SMILES string. Results filed as inconclusive are left out. Activity calls are given as the source filed them. The call rests on the fitted dose curve; in most records, active means well fitted cell-killing curve with a large enough effect; inconclusive means small, poorly fitted or top-dose-only effect, or effect the other way; inactive means flat fitted curve, though single readings scatter.
On the % scale 0 is the no-effect control and ±100 the full control effect; potency means the concentration at half of the fitted maximal effect.

For one experiment, the system named is Hek293T. Nature of the experiment: Primary qHTS to identify gynecologic anti-cancer compounds using libraries of approved drugs and bioactive compounds (AID 1345084). Further: nearly all actives have a fitted effect of over 55% in size. Conditions: Gynecologic cancer cell panel viability, ATPlite luminescence, 48 h, control line for the selectivity index; series mostly up to 57.5 µM; activity change, negative = cytotoxicity: at the top concentration. In a few lines: (§1)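 Cells, 1,000 per well, were allowed to settle for 16 h at 37 C before compound addition. Five concentrations were tested for 48 h, and viability was read by ATPlite luminescence after 15 min at room temperature.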
As for `Fc1ccc(CN2CCC(Nc3ccc(C(F)(F)F)nn3)CC2)cc1F`, the “activity change, negative = cytotoxicity” value is 0.969% (inactive).
Same read-out and setting: then `Cc1nc(N2CCN(C(=O)c3ccco3)CC2)c2c3c(sc2n1)CCCC3`, with 2.3% (inactive); and `CC(F)(F)CN1CCOc2c(nn(-c3ccccc3Cl)c2-c2ccc(Cl)cc2)C1=O`, with -3.05% (inactive).
For `C=CC(=O)N1CCCC(n2nc(-c3ccc(Oc4ccccc4)cc3)c3c(N)ncnc32)C1` (centres undefined), the “activity change, negative = cytotoxicity” value was 15% (inactive).
Turning to `CN(C)c1cccc(Oc2cnc(Nc3cccc(O)c3)nc2)c1`, the “activity change, negative = cytotoxicity” value is 5.25% (inactive).
Consider `CN1CCC(NC(=O)c2cc(-c3c(O)cc(O)cc3Oc3ccc([N+](=O)[O-])cc3)on2)CC1`, for which the Potency was 1 µM (active).
For `CC1CC(=O)C2=C(C1)C1OC1C1(O)C2C(=O)c2cccc(O)c2C1O` (centres undefined), the “activity change, negative = cytotoxicity” value is -37.5% [at 38.5 µM] (inactive).
Consider `OC1CCC(Nc2nc(-c3ccccc3)nc3[nH]ccc23)CC1` (centres undefined), for which the “activity change, negative = cytotoxicity” value was 0.995% (inactive).
Take `COC(=O)CC1OC(C)C2=C(O)c3c(O)cccc3C(=O)C23OC13` (centres undefined): the Potency was 10 µM (active).
In the case of `Cc1nc2ccc(CN(C)c3ccc(C(=O)NC(CCC(=O)O)C(=O)O)s3)cc2c(=O)[nH]1` (centres undefined), the “activity change, negative = cytotoxicity” value was -23% (inactive).
On the same count and under the same terms, then `COC1CC(=O)C23C(=O)NC(Cc4c[nH]c5ccccc45)C2C(C)C2(C)OC2C3/C=C/CC(C)CC1O` (centres undefined), with -29.5% [at 25.3 µM] (inactive).
In the case of `Nc1ncnc2c1nc(Cl)n2C1OC2COP(=O)(O)OC2C1O` (centres undefined), the Potency is 10 µM (active).
Take `O=C(C1CCCCC1)N(CCN1CCN(c2ccccc2O)CC1)c1ccccn1`: the “activity change, negative = cytotoxicity” value is -3.04% (inactive).
For the compound `CC(C)c1ccc(NC(=O)c2cccs2)c(-c2nc3ccccc3[nH]c2=O)c1`, the “activity change, negative = cytotoxicity” value was 2.67% (inactive).
On to `C=C[C@@]1(C)CCC2C(=CCC3[C@]2(C)CCC[C@@]3(C)C(=O)O)C1` (some centres undefined), for which the “activity change, negative = cytotoxicity” value was -22.8% (inactive).
Same read-out and setting: for `CCCSc1nc(N[C@@H]2C[C@H]2c2ccc(F)c(F)c2)c2nnn([C@@H]3C[C@H](OCCO)[C@@H](O)[C@H]3O)c2n1` the value was 12.4% (inactive); for `FC(F)(F)c1ccccc1-c1cc(C(F)(F)F)c2nc(C3=NOC4(CCCCC4)C3)[nH]c2c1`, 5% (inactive).
On to `Cc1cc(OCCCS(C)(=O)=O)cc(C)c1-c1cccc(COc2ccc(C3=CC(=O)NS3=O)cc2)c1` (centres undefined), for which the “activity change, negative = cytotoxicity” value was 5.83% (inactive).
On the same count and under the same terms, for `Cn1c(=O)c(F)c(Nc2ccc(I)cc2F)c2c(=O)n(CC(O)CO)cnc21` (centres undefined) the value was -6.76% (inactive).
Regarding `C/C(=C\Cc1c(O)c(Cl)c(C)c(C=O)c1O)CC/C=C(\C)[C@H]1CC(=O)C(C)(C)O1`, the “activity change, negative = cytotoxicity” value is -22.1% [at 25.3 µM] (inactive).
In the case of `CCCn1ncc(CN2CCCC(C(=O)c3cccc(OC(C)C)c3)C2)c1C` (centres undefined), the “activity change, negative = cytotoxicity” value was -14.3% (inactive).
The same measure, in the same setting: then `Cn1ncnc1[C@H]1c2n[nH]c(=O)c3cc(F)cc(c23)N[C@@H]1c1ccc(F)cc1`, with 0.913% [at 25.3 µM] (inactive).
Take `CC(C)(O)C1Cc2c(ccc(C(=O)CCc3ccccc3)c2O)O1` (centres undefined): the Potency was 11.2 µM (active).
In the case of `COc1cc2ncnc(Nc3ccc(O)c(Br)c3)c2cc1OC`, the “activity change, negative = cytotoxicity” value was 20.8% (inactive).
The same measure, in the same setting: then `Nc1nc2c(ncn2C2OC3COP(=O)(O)OC3C2O)c(=O)[nH]1` (centres undefined), with 0.85% (inactive); and `CC1(C)SCCN(S(=O)(=O)c2ccc(Oc3ccncc3)cc2)[C@H]1C(=O)NO`, with -2.01% (inactive).
On to `CC(O)(C(=O)C1CC1(CO)COC1OC(CO)C(O)C(O)C1O)C1C(O)CC2C3CC=C4CC(O)CC(O)C4(C)C3C(O)CC21C` (centres undefined), for which the Potency was 1.41 µM (active).

The next experiment has as its system JEG-3. Described as above. Conditions: Gynecologic cancer cell panel viability, ATPlite luminescence, 48 h; series mostly up to 57.5 µM; activity change, negative = cytotoxicity: at the top concentration. An outline of the steps:
as §1
Take `Fc1ccc(CN2CCC(Nc3ccc(C(F)(F)F)nn3)CC2)cc1F`: the “activity change, negative = cytotoxicity” value was -3.65% (inactive).
With `Cc1nc(N2CCN(C(=O)c3ccco3)CC2)c2c3c(sc2n1)CCCC3`, the “activity change, negative = cytotoxicity” value is 8.15% (inactive).
`CC(F)(F)CN1CCOc2c(nn(-c3ccccc3Cl)c2-c2ccc(Cl)cc2)C1=O`: the “activity change, negative = cytotoxicity” value is 15.5% (inactive).
For `C=CC(=O)N1CCCC(n2nc(-c3ccc(Oc4ccccc4)cc3)c3c(N)ncnc32)C1` (centres undefined), the “activity change, negative = cytotoxicity” value is 25.8% (inactive).
Regarding `CN(C)c1cccc(Oc2cnc(Nc3cccc(O)c3)nc2)c1`, the “activity change, negative = cytotoxicity” value was -9.79% (inactive).
Still for that read-out and setting: then `NCC1CCN(c2nccc(-c3ccc4ccccc4c3)n2)CC1`, with -20.8% (inactive).
In the case of `O=C(Nc1nc2cc(C(F)(F)F)cc(NC3CC3)n2n1)c1cccnc1`, the Potency is 10 µM (active).
With `OC1CCC(Nc2nc(-c3ccccc3)nc3[nH]ccc23)CC1` (centres undefined), the “activity change, negative = cytotoxicity” value was -6.5% (inactive).
Still for that read-out and setting: then `Cn1ncc(Cl)c1-c1cc(C(=O)N[C@H](CN)Cc2ccc(F)c(F)c2)sc1Cl`, with -5.54% (inactive).
Regarding `Nc1ncnc2c1nc(Cl)n2C1OC2COP(=O)(O)OC2C1O` (centres undefined), the Potency is 15.8 µM (active).
As for `COc1ccc(C[C@H]2COC(=O)[C@@H]2Cc2ccc(O[C@@H]3O[C@H](CO)[C@@H](O)[C@H](O)[C@H]3O)c(OC)c2)cc1OC`, the “activity change, negative = cytotoxicity” value is 2.11% [at 25.3 µM] (inactive).
As for `CCC(CC)C(c1ccc(Nc2nc3ccccc3s2)cc1)n1cncn1` (centres undefined), the Potency is 31.6 µM (active).
With `O=C(C1CCCCC1)N(CCN1CCN(c2ccccc2O)CC1)c1ccccn1`, the “activity change, negative = cytotoxicity” value was -0.169% (inactive).
Same read-out and setting: then `C/C1=C\[C@@H](C)C[C@@H](C)[C@@H](Cc2cnco2)OC(=O)/C(C)=C/[C@@H](C)C[C@@H](C)[C@@H](Cc2cnco2)OC1=O`, with -12.7% [at 25.3 µM] (inactive).
On the same count and under the same terms, then `CC(C)c1ccc(NC(=O)c2cccs2)c(-c2nc3ccccc3[nH]c2=O)c1`, with -23.1% (inactive).
Consider `C=C[C@@]1(C)CCC2C(=CCC3[C@]2(C)CCC[C@@]3(C)C(=O)O)C1` (some centres undefined), for which the “activity change, negative = cytotoxicity” value was -19.4% (inactive).
Still for that read-out and setting: then `CCCSc1nc(N[C@@H]2C[C@H]2c2ccc(F)c(F)c2)c2nnn([C@@H]3C[C@H](OCCO)[C@@H](O)[C@H]3O)c2n1`, with 9.79% (inactive); and `FC(F)(F)c1ccccc1-c1cc(C(F)(F)F)c2nc(C3=NOC4(CCCCC4)C3)[nH]c2c1`, with -8.5% (inactive); and `Cc1cc(OCCCS(C)(=O)=O)cc(C)c1-c1cccc(COc2ccc(C3=CC(=O)NS3=O)cc2)c1` (centres undefined), with 2.46% (inactive).
Same read-out and setting: then `N#C/C(=C1\Nc2ccccc2S1)c1ccnc(NCCc2cccnc2)n1`, with -1.13% (inactive); and `Cn1c(=O)c(F)c(Nc2ccc(I)cc2F)c2c(=O)n(CC(O)CO)cnc21` (centres undefined), with -2.89% (inactive); and `CCCn1ncc(CN2CCCC(C(=O)c3cccc(OC(C)C)c3)C2)c1C` (centres undefined), with -1.25% (inactive).
As to `CC(C)(O)C1Cc2c(ccc(C(=O)CCc3ccccc3)c2O)O1` (centres undefined), the “activity change, negative = cytotoxicity” value is -40.2% [at 38.5 µM] (inactive).
`C[C@H](Oc1cc(-n2cnc3ccc(CN4CCN(C)CC4)cc32)sc1C(N)=O)c1ccccc1C(F)(F)F`: the Potency is 3.16 µM (active).
As for `COc1cc2ncnc(Nc3ccc(O)c(Br)c3)c2cc1OC`, the “activity change, negative = cytotoxicity” value was -10.2% (inactive).
As for `Nc1nc2c(ncn2C2OC3COP(=O)(O)OC3C2O)c(=O)[nH]1` (centres undefined), the “activity change, negative = cytotoxicity” value was 4.34% (inactive).
Still for that read-out and setting: then `CC1(C)SCCN(S(=O)(=O)c2ccc(Oc3ccncc3)cc2)[C@H]1C(=O)NO`, with 0.0788% (inactive).
